In the library only some 14% were active in any assay of this set; here they are far more common.
USP8 block = inhibitors of human USP8 deubiquitinase; P40818; purified USP8, Ub-rhodamine cleavage fluorescence, 30 min; inhibition, % at 20 µM; 47,000 compounds, 4.2% hits; AID 1645853
USP30 block = inhibitors of human USP30 deubiquitinase | inhibition, % at 25 µM | AID 1645860 | 47,000 compounds, 5.3% hits | Q70CQ3 | purified USP30, Ub-rhodamine cleavage fluorescence
USP28 inh = human USP28 deubiquitinase inhibition | Q96RU2 | purified USP28, Ub-rhodamine cleavage fluorescence, 30 min | inhibition, % at 25 µM | 47,000 compounds, 3% hits | AID 1645857
Target sequence (Q96RU2 whole entry, looked up): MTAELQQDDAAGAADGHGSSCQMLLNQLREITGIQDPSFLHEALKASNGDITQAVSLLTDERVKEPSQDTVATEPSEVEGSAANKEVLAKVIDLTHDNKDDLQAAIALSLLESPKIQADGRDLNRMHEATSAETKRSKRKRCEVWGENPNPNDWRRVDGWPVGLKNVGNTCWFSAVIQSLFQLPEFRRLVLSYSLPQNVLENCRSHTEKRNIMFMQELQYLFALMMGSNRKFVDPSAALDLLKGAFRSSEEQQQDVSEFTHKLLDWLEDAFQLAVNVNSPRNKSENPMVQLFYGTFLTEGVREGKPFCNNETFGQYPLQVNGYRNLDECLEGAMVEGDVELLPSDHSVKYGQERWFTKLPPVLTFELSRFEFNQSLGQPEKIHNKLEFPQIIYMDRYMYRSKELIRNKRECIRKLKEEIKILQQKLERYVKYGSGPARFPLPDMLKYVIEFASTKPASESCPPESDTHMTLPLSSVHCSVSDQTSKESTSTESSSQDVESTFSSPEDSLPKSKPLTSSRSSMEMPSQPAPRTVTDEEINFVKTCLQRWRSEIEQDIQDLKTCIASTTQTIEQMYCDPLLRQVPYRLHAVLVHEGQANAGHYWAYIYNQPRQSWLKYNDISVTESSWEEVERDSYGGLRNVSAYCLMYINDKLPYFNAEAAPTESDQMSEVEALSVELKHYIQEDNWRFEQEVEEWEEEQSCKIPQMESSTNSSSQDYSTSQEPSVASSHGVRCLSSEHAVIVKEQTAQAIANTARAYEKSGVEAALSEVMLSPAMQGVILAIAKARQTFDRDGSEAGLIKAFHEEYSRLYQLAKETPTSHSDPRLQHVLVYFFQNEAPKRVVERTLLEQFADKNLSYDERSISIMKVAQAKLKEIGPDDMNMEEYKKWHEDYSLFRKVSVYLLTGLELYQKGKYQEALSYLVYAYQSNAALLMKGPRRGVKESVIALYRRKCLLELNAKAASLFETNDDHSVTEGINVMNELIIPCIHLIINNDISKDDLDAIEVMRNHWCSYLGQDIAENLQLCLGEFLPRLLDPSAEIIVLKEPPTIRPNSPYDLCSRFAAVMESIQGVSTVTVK
USP10 block = human USP10 deubiquitinase inhibition | 47,000 compounds, 1.1% hits | Q14694 | inhibition, % at 20 µM | purified USP10, Ub-rhodamine fluorescence, 60 min | AID 1645856
USP17 inh = human USP17-like deubiquitinase inhibition. purified USP17, Ub-rhodamine cleavage fluorescence, 3 h. AID 1645855. inhibition, % at 50 µM. A8MUK1. 47,000 compounds, 6.5% hits
An asterisk follows results filed as active; i = inactive; . = no result given. No stated cut-off is given here; in the data, active means inhibition above about 30%; inactive means the rest.

SMILES	USP8 block	USP30 block	USP28 inh	USP10 block	USP17 inh
CCCCc1nc2sc3c(SCC(N)=O)ncnc3c2c2c1CCC2	-1	23	36*	2	18
COCCCNc1ncc(-c2cc(C)no2)c(-c2ccco2)n1	0	-1	0	-1	-1
COc1ccc(NC(=O)c2ccc3c(c2)C2C4CCC(C4)C2C(c2ccccc2)N3)cc1 (centres undefined)	0	39*	0	6	11
COc1ccc(C(=O)N[C@H]2[C@H](O)[C@H](O)C[C@@H]2c2ccccc2C)cc1	1	-43	2	0	10
CCn1c(=O)c2nscc2n(CC(=O)Nc2cccc(C)c2)c1=O	-3	-2	-2	0	0
Cc1ccccc1-c1noc(CCC(=O)Nc2cccc([N+](=O)[O-])c2)n1	-64	8	25	2	14
CCc1noc(-c2ccc(-n3ncc(C(=O)N4CCN(C)CC4)c3C)nc2)n1	-1	7	-5	-1	0
Cn1c(-c2c(-c3ccccc3)n[nH]c2-c2ccccc2Cl)nc2ccccc21	0	7	38*	8	-6
O=C(CN1C(=O)c2ccccc2Sc2ccc(C(=O)N3CCCC3)cc21)Nc1ccccc1Cl	5	-140	38*	11	52*
Cc1cccc(NC(=O)CN2C(=O)CC(c3ccccc3)=Nc3ccccc32)c1C	11	34*	0	17	16
CCOC(=O)c1c2ccc(OCc3ccc([N+](=O)[O-])cc3)cc2n2ccccc12	74*	8	1	2	25
O=C(O)C1CCN(C(=O)[C@H](Cc2ccccc2)n2c(=O)[nH]c3ccccc3c2=O)CC1	2	10	-3	1	8
Cn1c(N2CCCCCC2)nc2c1c(=O)n(Cc1ccccc1Cl)c(=O)n2C	-20	-5	-6	0	-9
Cc1cccc(Nc2cc(C3CCN(C(=O)c4cncnc4)CC3)ccn2)n1	15	32*	8	2	9
CN1CCCc2cc(C(=O)NCCCN3CCCC3=O)sc21	0	-22	0	-5	0
CCOC(=O)c1sc2nc(C)nc(NCc3ccccn3)c2c1C	5	31*	5	-1	11
CS(=O)(=O)c1cn[nH]c1C1CCN(S(=O)(=O)c2ccccc2)C1 (centres undefined)	3	0	-10	-1	-7
O=C(CN1CCCCC1)Nc1nnc(-c2ccc([N+](=O)[O-])cc2)s1	-79	34*	35*	11	38*
COc1ccc(-c2cc(C(=O)Nc3ccnn3Cc3ccccc3)no2)cc1	0	32*	-3	23	37*
COc1ccccc1N1CCn2c(nc3cc(NS(C)(=O)=O)ccc32)C1	14	8	0	3	40*
CCOc1ccc(CC(=O)NCC(=O)N2CCC3(CC2)NCCc2[nH]cnc23)cc1	30*	9	6	-3	10
Cc1ccc(Nc2c(-c3ccccc3O)nc3c[n+](CC(N)=O)ccn23)cc1	37*	-224	-81	0	-64
O=C(NC(c1ccccc1)c1nnc(N2CCOCC2)o1)c1ccccc1Cl (centres undefined)	14	24	9	0	15
CC(C)Cc1ccc(S(=O)(=O)N2CCN=C2N2CCCC2)cc1	10	16	13	-2	0
Cc1cccc(CSc2nc(-c3ccco3)nc3c2c(=O)n(C)c(=O)n3C)c1	-3	10	-7	2	0
SMILES	USP8 block	USP30 block	USP28 inh	USP10 block	USP17 inh
COc1ccccc1N1CCN(C(=O)Cc2ccccc2[N+](=O)[O-])CC1	-5	3	1	-2	-14
Cc1ccc(C)c(N(CC(=O)NCCN2CCOCC2)S(=O)(=O)c2ccccc2)c1	9	19	7	2	7
COc1ccc(-c2nc(-c3ccc(N4CCOCC4)cc3)no2)c(OC)c1	0	-5	9	1	19
COc1ccc(-c2ccnc(SCC(=O)Nc3ccccc3F)n2)cc1	24	65*	23	0	71*
O=C(CN1CCOCC1)Nc1nc(-c2ccc3c(c2)CCN3C(=O)c2ccccc2F)cs1	15	11	8	-2	30*
Cc1ccc2nc(C(=O)N3CCCC3c3cc(N)nc(C)n3)cn2c1 (centres undefined)	4	4	1	2	5
O=C(NCc1ccco1)c1c2c(nc3ccccc13)-c1ccccc1CC2	55*	-32	-2	0	2
Cc1cccc(C(=O)N2CCc3cc(-c4nc(NC(=O)CN(C)C5CCCCC5)sc4C)ccc32)c1	19	10	12	5	30
COc1ccc(C)cc1NC(=O)c1ccc(N2CCOCC2)nn1	-26	54*	9	-4	52*

Source: PubChem BioAssay
